Five molecules from PubChem BioAssay can be followed below.

The structures appear in SMILES notation. Active and inactive are the calls of the source.

In one assay the target is Albumin (Bos taurus) (UniProt P02769). Nature of the assay: compounds binding labelled BSA control protein – biochemical, small-molecule microarray, Alexa647 label, 635/667 nm fluorescence, artefact control for SMM control protein annotation, profiling panel (AID 1118).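 Also: score merges 667 nm emission intensity and signal-to-noise per printed compound spot.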 The note with it: BSA-A647 binding, fluorescence 635 nm, higher = more signal.
Assay [1] can be described thus: probe aXIP binding to arrayed compounds – biochemical, NeuroSMM set, 635/667 nm fluorescence, primary screen (AID 1119).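 Also: probe is the protein aXip251-270 applied at 1 µg/mL to compound-printed slides; binding of probe to printed compounds measured as 667 nm fluorescence plus signal to noise.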 The note with it: small-molecule microarray, higher = more signal, called active from +8 up or from −8 down.
Assay [2] in a line: probe aNOTCH3 binding on compound microarray – biochemical, small-molecule microarray, 635/667 nm fluorescence, primary screen (AID 1120).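 Also: probe is a biotin-tagged antibody raised against NOTCH3 rather than NOTCH3 protein; score merges spot fluorescence near 667 nm with spot signal to noise.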 The note with it: higher = more signal.
Assay [3] is described as follows: probe aNOTCH2 binding on compound microarray – biochemical, small-molecule microarray, 635/667 nm fluorescence, primary screen (AID 1121).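 Also: score merges feature fluorescence read at 667 nm with its signal to noise.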 The note with it: higher = more signal.
In assay [4] the target is Carbonic anhydrase 2 (Homo sapiens) (UniProt P00918). Nature of the assay: compounds binding carbonic anhydrase 2 – biochemical, small-molecule microarray, Alexa647-labelled CAII, profiling panel (AID 1122). As to conditions: CAII-A647 binding fluorescence, higher = more signal.
The nature of assay [5]: COS7 lysate on small-molecule microarray, probe aHis, 635 nm (AID 1123).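 Also: z-score combines 667nm fluorescence intensity with signal-to-noise per printed compound spot.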 The note with it: COS7 cell lysate, fluorescence, higher = more signal.
Assay [6] is described as follows: probe aLAP1 signal on lysate-treated microarray – cell lysate, small-molecule microarray, COS7 lysate, primary screen (AID 1124).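 Also: lysate comes from COS7 cells expressing LAP1 and is applied at 0.3 µg/mL; score merges spot fluorescence near 667 nm with signal-to-noise over triplicate slides.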 As to conditions: probe aLAP1, fluorescence, higher = more signal.
The subject of a further assay is Sam68 (KHDRBS1). In words: compounds binding KHDRBS1 protein – biochemical, small-molecule microarray, 635 nm fluorescence, primary screen (AID 1125).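 Also: score merges 667 nm channel intensity with signal to noise over triplicate slides.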 The note with it: higher = more signal.
Assay [7] deals with Chordin-like protein 2 (CHRDL2). Nature of the assay: compounds binding chordin-like 2 – biochemical, small-molecule microarray, 635 nm fluorescence, primary screen (AID 1126).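 Also: printed compound slides probed with Chrdl2 protein at 4 µg/mL for 1 h at 4 C; score merges 667 nm emission intensity with signal to noise over three replicate slides.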 As to conditions: fluorescence 635 nm, higher = more signal.
Assay [8] deals with Concanavalin-A (Canavalia ensiformis) (UniProt P02866). In words: compounds binding concanavalin A lectin – biochemical, small-molecule microarray, Alexa647 label, 635 nm, artefact control for SMM control protein annotation, primary screen (AID 1127).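 Also: z combines 667 nm emission intensity with signal-to-noise across three replicate slides.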 The note with it: ConA-A647 binding fluorescence, higher = more signal.
Assay [9] is described as follows: compounds binding Alexa647 anti-His antibody – biochemical, small-molecule microarray, 635 nm fluorescence, artefact control for SMM control protein annotation, primary screen (AID 1128).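 Also: score merges feature fluorescence with signal-to-noise for each printed compound spot.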 The note with it: higher = more signal.
For assay [10], the system named is Human papillomavirus type 1a E7 protein (residues 1-88). In words: HPV1a E7 small-molecule binders, primary screen, biochemical, small-molecule microarray, residues 1-88, 635 nm (AID 1129). The note with it: small-molecule microarray binding, fluorescence 635 nm; higher = more signal.
Assay [11] deals with Focal adhesion kinase 1 (Homo sapiens) (UniProt Q05397). Nature of the assay: PTK2 protein binding on printed compound slides – biochemical, small-molecule microarray, 635/667 nm fluorescence, BSA, DTT, primary screen (AID 1130).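 Also: composite of spot emission at 667 nm and signal to noise over triplicate slides.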 The note with it: 635 nm fluorescence, higher = more signal.
The test system of assay [12] is Fibrinogen (Alexa647-labelled). Nature of the assay: Alexa647-fibrinogen binding to printed small molecules – biochemical, small-molecule microarray, 635/667 nm fluorescence, artefact control for SMM control-protein annotation, profiling panel (AID 1131).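 Also: z-score merges 667 nm fluorescence with per-spot signal-to-noise over triplicate slides.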 As to conditions: fibrinogen-A647 binding fluorescence, higher = more signal.
In assay [13] the target is Follistatin (Homo sapiens) (UniProt P19883). Nature of the assay: FST protein binding to printed compounds – biochemical, small-molecule microarray, 635/667 nm fluorescence, primary screen (AID 1132). As to conditions: 635 nm fluorescence, higher = more signal.
Assay [14] deals with Fibroblast growth factor 2 (Homo sapiens) (UniProt P09038). Nature of the assay: basic fibroblast growth factor binding to printed compounds – biochemical, small-molecule microarray, 635/667 nm fluorescence, primary screen (AID 1133). The note with it: FGF2, fluorescence 635/667, higher = more signal.
Assay [15] in a line: JC-1 mitochondrial potential readout, lung cancer cells – cell-based, A549, JC-1 fluorescence, basal, 24 h, 100 nL, profiling panel (AID 1138).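 Also: A549 lung adenocarcinoma cells under basal conditions with no added stimulus; test concentration not given here.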 The note with it: higher = more signal.
A further assay deals with Lefty1. In words: Lefty1 protein binding to printed compounds – biochemical, small-molecule microarray, 635/667 nm fluorescence, primary screen (AID 1139). As to conditions: fluorescence 635/667, higher = more signal.
In assay [16] the test system is wheat germ agglutinin (Triticum aestivum), Alexa647-labelled. In words: Alexa647-WGA lectin binding to printed small molecules – biochemical, small-molecule microarray, 635/667 nm fluorescence, artefact control for SMM control-protein annotation, profiling panel (AID 1140).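 Also: score merges 667 nm feature emission with signal to noise over triplicate slides.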 The note with it: WGA-A647 binding, 635 nm fluorescence, higher = more signal.
Assay [17] deals with Luciferin 4-monooxygenase (Photinus pyralis) (UniProt P08659). In words: inhibition of purified Photinus pyralis luciferase – biochemical, luminescence, purified enzyme, 2006 set, primary screen (AID 1141).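 Also: cell-free assay with purified firefly luciferase at 100 ng per well in PBS; test concentration not given here.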 The note with it: purified firefly luciferase, SteadyGlo luminescence, 30 min; higher = more signal, called active from +8 up or from −8 down.
Sequence of Luciferin 4-monooxygenase (Photinus pyralis) (P08659 whole entry, looked up): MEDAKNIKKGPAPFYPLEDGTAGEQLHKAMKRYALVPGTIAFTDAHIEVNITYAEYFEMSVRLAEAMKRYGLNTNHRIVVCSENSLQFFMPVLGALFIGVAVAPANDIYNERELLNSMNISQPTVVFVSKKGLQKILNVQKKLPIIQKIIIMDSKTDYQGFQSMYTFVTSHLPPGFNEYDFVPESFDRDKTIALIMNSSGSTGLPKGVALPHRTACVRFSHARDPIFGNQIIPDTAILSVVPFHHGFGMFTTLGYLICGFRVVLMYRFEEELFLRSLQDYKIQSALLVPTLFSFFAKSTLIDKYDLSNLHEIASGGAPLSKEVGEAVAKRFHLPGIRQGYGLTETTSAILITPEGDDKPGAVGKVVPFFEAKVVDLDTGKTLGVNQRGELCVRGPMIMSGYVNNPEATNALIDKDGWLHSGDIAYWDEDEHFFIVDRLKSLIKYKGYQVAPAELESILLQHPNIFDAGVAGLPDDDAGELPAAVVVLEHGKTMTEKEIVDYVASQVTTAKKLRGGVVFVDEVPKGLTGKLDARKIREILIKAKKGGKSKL

Sequence of Concanavalin-A (Canavalia ensiformis) (P02866 whole entry, looked up): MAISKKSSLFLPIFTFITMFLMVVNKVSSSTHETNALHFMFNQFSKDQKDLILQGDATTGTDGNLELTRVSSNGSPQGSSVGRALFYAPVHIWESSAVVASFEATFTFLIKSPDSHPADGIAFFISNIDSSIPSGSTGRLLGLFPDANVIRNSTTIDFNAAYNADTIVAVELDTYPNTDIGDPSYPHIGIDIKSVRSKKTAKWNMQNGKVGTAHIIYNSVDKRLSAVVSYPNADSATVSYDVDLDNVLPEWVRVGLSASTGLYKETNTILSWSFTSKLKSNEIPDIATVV
Sequence of Albumin (Bos taurus) (P02769 whole entry, looked up): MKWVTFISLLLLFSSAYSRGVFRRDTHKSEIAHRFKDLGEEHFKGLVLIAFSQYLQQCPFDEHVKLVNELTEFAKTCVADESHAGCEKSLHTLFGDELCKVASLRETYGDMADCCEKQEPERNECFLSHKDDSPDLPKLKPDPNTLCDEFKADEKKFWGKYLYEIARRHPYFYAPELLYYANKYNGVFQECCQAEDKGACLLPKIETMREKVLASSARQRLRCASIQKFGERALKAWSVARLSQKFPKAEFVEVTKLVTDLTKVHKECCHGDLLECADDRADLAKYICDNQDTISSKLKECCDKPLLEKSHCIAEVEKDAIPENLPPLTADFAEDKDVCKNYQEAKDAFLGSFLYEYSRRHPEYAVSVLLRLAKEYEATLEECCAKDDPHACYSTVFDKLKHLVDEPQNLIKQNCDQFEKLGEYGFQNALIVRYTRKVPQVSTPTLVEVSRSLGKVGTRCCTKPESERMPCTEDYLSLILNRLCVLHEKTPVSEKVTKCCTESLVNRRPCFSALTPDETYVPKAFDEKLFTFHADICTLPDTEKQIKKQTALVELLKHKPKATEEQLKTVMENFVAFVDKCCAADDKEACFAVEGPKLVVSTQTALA
Sequence of Focal adhesion kinase 1 (Homo sapiens) (Q05397 whole entry, looked up): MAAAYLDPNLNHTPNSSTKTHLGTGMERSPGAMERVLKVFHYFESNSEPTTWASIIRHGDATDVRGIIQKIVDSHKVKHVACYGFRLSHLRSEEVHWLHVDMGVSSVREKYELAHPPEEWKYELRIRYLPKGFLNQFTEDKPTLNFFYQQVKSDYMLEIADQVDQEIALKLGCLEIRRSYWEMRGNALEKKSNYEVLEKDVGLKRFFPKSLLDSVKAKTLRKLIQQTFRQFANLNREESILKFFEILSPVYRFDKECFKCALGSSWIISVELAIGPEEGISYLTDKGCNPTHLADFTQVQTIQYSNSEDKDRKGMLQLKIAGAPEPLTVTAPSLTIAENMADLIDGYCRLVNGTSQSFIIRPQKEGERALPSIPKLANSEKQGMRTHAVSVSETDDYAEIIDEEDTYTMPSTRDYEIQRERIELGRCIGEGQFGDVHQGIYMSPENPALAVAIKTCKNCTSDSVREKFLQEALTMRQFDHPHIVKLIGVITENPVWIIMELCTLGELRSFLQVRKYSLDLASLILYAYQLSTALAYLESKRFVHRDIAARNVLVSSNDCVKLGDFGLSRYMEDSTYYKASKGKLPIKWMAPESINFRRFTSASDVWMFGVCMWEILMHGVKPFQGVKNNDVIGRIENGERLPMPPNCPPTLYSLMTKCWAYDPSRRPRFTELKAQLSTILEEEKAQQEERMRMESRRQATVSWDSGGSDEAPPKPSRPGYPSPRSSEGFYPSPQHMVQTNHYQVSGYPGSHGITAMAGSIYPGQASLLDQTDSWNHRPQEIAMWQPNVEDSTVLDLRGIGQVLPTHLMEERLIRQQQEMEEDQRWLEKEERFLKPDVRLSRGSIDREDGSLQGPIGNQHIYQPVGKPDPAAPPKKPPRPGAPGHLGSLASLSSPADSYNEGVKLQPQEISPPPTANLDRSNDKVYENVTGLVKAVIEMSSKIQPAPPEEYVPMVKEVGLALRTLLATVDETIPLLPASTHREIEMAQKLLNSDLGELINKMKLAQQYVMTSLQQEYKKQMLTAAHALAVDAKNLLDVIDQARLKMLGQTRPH
Sequence of Fibroblast growth factor 2 (Homo sapiens) (P09038 whole entry, looked up): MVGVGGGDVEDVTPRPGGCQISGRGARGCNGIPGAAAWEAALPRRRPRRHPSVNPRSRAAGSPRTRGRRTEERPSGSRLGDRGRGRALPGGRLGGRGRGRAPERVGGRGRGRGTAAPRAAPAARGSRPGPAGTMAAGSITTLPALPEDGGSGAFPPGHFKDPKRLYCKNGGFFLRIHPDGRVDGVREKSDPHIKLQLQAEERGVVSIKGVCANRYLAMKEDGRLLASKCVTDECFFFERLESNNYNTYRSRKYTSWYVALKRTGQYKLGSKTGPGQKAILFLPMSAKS
Sequence of Follistatin (Homo sapiens) (P19883 whole entry, looked up): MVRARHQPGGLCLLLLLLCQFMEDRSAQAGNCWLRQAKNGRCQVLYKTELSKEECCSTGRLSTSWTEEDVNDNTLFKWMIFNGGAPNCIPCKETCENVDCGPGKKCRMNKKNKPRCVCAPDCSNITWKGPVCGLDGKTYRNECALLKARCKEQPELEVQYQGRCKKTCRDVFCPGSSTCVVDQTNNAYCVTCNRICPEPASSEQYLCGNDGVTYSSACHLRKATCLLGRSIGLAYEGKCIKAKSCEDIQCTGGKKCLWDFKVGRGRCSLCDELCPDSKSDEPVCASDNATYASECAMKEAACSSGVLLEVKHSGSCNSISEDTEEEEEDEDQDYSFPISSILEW

Regarding `CN1C(=O)C2C=CC(C(O)C(C)(C)C)N(Nc3ccccc3)C2C1=O` (stereo not given), the composite z-score is 0.494 with Albumin (Bos taurus); -0.217 in assay [2]; -0.029 in assay [3]; 0.847 in assay [4]; 2.78 in assay [5]; -0.519 in assay [6]. The composite z-score is -0.141 with Sam68 (KHDRBS1); -0.156 in assay [7]; -0.127 in [8]; 0.218 in [9]; -0.178 in [10]; 0.694 in assay [11]. The composite z-score in assay [12] is -0.0163; in [13] it was -0.288; in assay [14], -0.695; in the assay on Lefty1, -1.06; in assay [16] it was -0.062. Besides, the composite Z-score in assay [1] was 0.914 (inactive). The z-score was 0.31 in assay [15] and 0.856 (inactive) in assay [17].

For the molecule `CCOC(=O)C=Cc1cccc(OC)c1O`, the composite z-score is 0.576 with Albumin (Bos taurus); -0.426 in [2]; -0.14 in assay [3]; -0.288 in assay [4]; 0.0252 in [5]; -0.15 in assay [6]. The composite z-score was 0.0147 with Sam68 (KHDRBS1); -1.32 in assay [7]; 0.149 in assay [8]; 0.447 in [9]; -0.311 in [10]; -0.227 in assay [11]. Besides, the composite z-score in assay [12] is 0.102; in assay [13], -0.248; in assay [14], -1.13; in the assay with Lefty1 it was -0.679; in assay [16], 0.859. In [1], the composite Z-score is 0.229 (inactive). For the same molecule, the z-score was -1.37 in assay [15] and -17.6 (active) in [17].

For `COc1ccccc1CN1C(=O)c2ccccc2[C@](Cc2ccccc2I)(C(=O)NC2CC2)[C@@H]1c1ccc(CO)cc1`, the composite z-score with Albumin (Bos taurus) was 0.0506; in assay [2], -0.0208; in assay [3] it was -0.0878; in [4] it was 0.548; in assay [5] it was 2.11; in [6] it was 0.524. In addition, the composite z-score in the assay on Sam68 (KHDRBS1) was 1.32; in assay [7], 0.245; in [8], 1.14; in assay [9] it was 1.74; in [10] it was 1.26; in [11] it was 0.646. The composite z-score came to 0.987 in assay [12]; 1.32 in assay [13]; 1.55 in assay [14]; 1.16 in the assay on Lefty1; 0.52 in [16]. Besides, the composite Z-score in assay [1] is 0.0161 (inactive). Besides, the z-score is 1.16 in [15] and 0.985 (inactive) in [17].

Turning to `CN(C)CCCC[C@@H]1NC(=O)[C@@H]2C[C@H](C(=O)NCc3ccc(F)cc3)[C@H](c3cccc(OCCO)c3)N2C1=O`, the composite z-score was -0.202 with Albumin (Bos taurus); -0.0311 in [2]; -0.0598 in assay [3]; 0.569 in assay [4]; 2 in [5]; 0.776 in assay [6]. The composite z-score in the assay with Sam68 (KHDRBS1) came out at 1.05; in assay [7], 0.991; in assay [8], 1.11; in assay [9], 0.654; in [10] it was 0.68; in assay [11], 0.0978. Besides, the composite z-score in [12] is 0.909; in [13] it was 1.41; in assay [14], 1.96; in the assay on Lefty1, 1.11; in assay [16], -0.0486. For the same molecule, the composite Z-score in [1] was -0.398 (inactive). In addition, the results for the z-score in [15] and in [17] were 0.591 and -0.579 (inactive), respectively.

Regarding `O=C1C2C=CC(C(O)c3ccccn3)N(Nc3ccccc3F)C2C(=O)N1c1ccccc1` (stereo not given), the composite z-score in the assay with Albumin (Bos taurus) is 0.127; in assay [2] it was -0.0918; in assay [3] it was -0.111; in [4], 0.766; in assay [5], 0.596; in assay [6], 0.753. Further, the composite z-score in the assay with Sam68 (KHDRBS1) was 0.0702; in [7], 0.194; in [8], 0.634; in assay [9], -0.0724; in assay [10], 0.525; in [11], 1.27. In addition, the composite z-score was 0.696 in assay [12]; 0.101 in [13]; -0.0308 in [14]; -0.377 in the assay with Lefty1; 0.253 in assay [16]. Moreover, in [1], the composite Z-score is -0.21 (inactive). Further, the z-score in [15] was 1.03; in assay [17], -0.323 (inactive).
